# Source: PubChem BioAssay
# Activity calls are given as the source filed them. Unless noted, how the calls were made is not given here.
# How the values were obtained:
# [1] = test system: Wnt5a (protein binding on small-molecule microarray); assay: Wnt5a binders on small-molecule microarray, primary screen, biophysical, 635/667 nm fluorescence (AID 1142); details: 635 nm fluorescence, higher = more signal;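 further: fluorescence read at 667 nm with signal to noise per printed feature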
# [2] = cell viability in Huh7 cells, primary screen, cytotoxicity control for HCV replication inhibitor project, CellTiter-Glo luminescence, basal, 48 h (AID 1143); details: Huh7 HCV replicon, higher = more signal, called active from +8 up or from −8 down;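 further: Huh7 hepatoma cells carrying a hepatitis C replication reporter with no stimulus; test concentration not given here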
# [3] = P. aeruginosa biofilm formation inhibitors, primary screen, PAO1 strain, BacTiter-Glo luminescence, LB-PBS (AID 1144); details: 12 h, higher = more signal
# [4] = CREB reporter modulators without forskolin, primary screen, cell-based, PC12, CRE-LacZ reporter, unstimulated (AID 1145); details: no forskolin, luminescence, 4.5 h, higher = more signal, called active from +8 up or from −8 down
# [5] = CREB reporter modulators under forskolin, primary screen, cell-based, PC12, CRE-LacZ reporter, forskolin-stimulated (AID 1146); details: luminescence, 4.5 h, higher = more signal, called active from +8 up or from −8 down;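 further: PC12 cells with 6xCRE LacZ reporter stimulated by forskolin 10 µM; beta-galactosidase reporter signal reflecting CREB driven transcription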
# [6] = molecular target: Streptavidin (Streptomyces avidinii) (UniProt P22629); assay: streptavidin binders on small-molecule microarray, primary screen, artefact control for SMM compound annotation, biophysical, 635/667 nm fluorescence (AID 1147); details: streptavidin binding, higher = more signal;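 further: signal reflects streptavidin binding to arrayed compounds as a control protein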
# [7] = small-molecule binders of probe aInhba, primary screen, biochemical, small-molecule microarray, 635/667 nm fluorescence (AID 1148); details: higher = more signal;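 further: score merges 667nm spot fluorescence with signal-to-noise for antibody binding to printed compounds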
# Torsin-1A (Homo sapiens) [8] = molecular target: Torsin-1A (Homo sapiens) (UniProt O14656); assay: torsin A binders from cell lysate, primary screen, small-molecule microarray, wild-type, 635/667 nm (AID 1149); details: COS7 hTOR1A-WT lysate, 635 nm fluorescence, higher = more signal
# Torsin-1A (Homo sapiens) [9] = molecular target: Torsin-1A (Homo sapiens) (UniProt O14656); assay: small-molecule binders of mutant TOR1A in lysate, primary screen, cell lysate, small-molecule microarray, COS7 lysate, 635/667 nm fluorescence (AID 1150); details: COS7 hTOR1A mutant lysate, 635 nm fluorescence, higher = more signal;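 further: score pools 667 nm emission and signal to noise measuring lysate protein binding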
# [10] = test system: Sonic hedgehog protein (Shh); assay: small-molecule binders of Shh protein, primary screen, biochemical, small-molecule microarray, 635/667 nm fluorescence (AID 1151); details: small-molecule microarray binding, 635 nm fluorescence; higher = more signal;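 further: Shh protein binding to compounds spotted on small-molecule microarray slides; score combines spot fluorescence intensity with signal-to-noise across triplicate slides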
# [11] = E. coli DRC41 culture turbidity changes, primary screen, E. coli filamentation inducer project, strain DRC41, OD650, 48 h (AID 1152);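 further: E. coli MC1000 strain DRC41 lacking acrAB efflux pump and sulA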; details: E. coli DRC41 (acrAB sulA), higher = more signal, called active from +8 up or from −8 down
# [12] = small-molecule binders of probe aLefty1, primary screen, biochemical, small-molecule microarray, 635/667 nm fluorescence (AID 1153); details: higher = more signal;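 further: score merges spot fluorescence with signal-to-noise ratio from the scanned slide images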
# [13] = PSAC antagonists in infected red cells, primary screen, cell-based, P. falciparum Indochina, OD700, 1 h (AID 1154); details: P. falciparum Indochina infected RBC osmotic lysis, higher = more signal, called active from +8 up or from −8 down
# [14] = PSAC antagonists in infected red cells, primary screen, cell-based, P. falciparum Indochina, OD700, 2 h (AID 1155);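 further: lysis reports solute entry through the parasite surface anion channel PSAC; channel blockers reduce lysis of infected cells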; details: P. falciparum Indochina infected erythrocytes, osmotic lysis OD700; higher = more signal, called active from +8 up or from −8 down
# [15] = osmotic lysis modulators in infected erythrocytes, primary screen, PSAC antagonist project, cell-based, P. falciparum Indochina, OD700, 3 h (AID 1156); details: higher = more signal, called active from +8 up or from −8 down
# [16] = PSAC antagonists in infected red cells, primary screen, cell-based, P. falciparum Indochina, OD700, 18 h (AID 1157); details: P. falciparum Indochina infected erythrocytes, osmotic lysis OD700, 18 h; higher = more signal, called active from +8 up or from −8 down
# [17] = modulators of S6 phosphorylation in cells, primary screen, cell-based, A549, cytoblot, luminescence, serum-stimulated (AID 1158); details: A549 phospho-S6 cytoblot, 5 h, higher = more signal;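 further: serum-stimulated A549 lung adenocarcinoma cells; signal is phosphorylated S6 detected by cytoblot immunostaining with HRP secondary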
# [18] = molecular target: NADPH oxidase 2 (Homo sapiens) (UniProt P04839); assay: NOX2-dependent H2O2 signal modulators, primary screen, NOX inhibitor project, cell-based, HEK293-NOX2, PMA-stimulated, Amplex Red fluorescence (AID 1159); details: 45 min, higher = more signal, called active from +8 up or from −8 down; further: test concentration not given here
# [19] = molecular target: NADPH oxidase 4 (Homo sapiens) (UniProt Q9NPH5); assay: NOX4-dependent H2O2 signal modulators, primary screen, NOX inhibitor project, cell-based, HEK293-NOX4, tetracycline-induced, Amplex Red fluorescence (AID 1160); details: 45 min, higher = more signal, called active from +8 up or from −8 down
# [20] = molecular target: NADPH oxidase 5 (Homo sapiens) (UniProt Q96PH1); assay: NOX5-dependent H2O2 signal modulators, primary screen, NOX inhibitor project, cell-based, HEK293-NOX5, Amplex Red fluorescence (AID 1161); details: HEK293-NOX5, ionomycin, 45 min, higher = more signal
# Sequence of NADPH oxidase 5 (Homo sapiens) (Q96PH1 whole entry, looked up): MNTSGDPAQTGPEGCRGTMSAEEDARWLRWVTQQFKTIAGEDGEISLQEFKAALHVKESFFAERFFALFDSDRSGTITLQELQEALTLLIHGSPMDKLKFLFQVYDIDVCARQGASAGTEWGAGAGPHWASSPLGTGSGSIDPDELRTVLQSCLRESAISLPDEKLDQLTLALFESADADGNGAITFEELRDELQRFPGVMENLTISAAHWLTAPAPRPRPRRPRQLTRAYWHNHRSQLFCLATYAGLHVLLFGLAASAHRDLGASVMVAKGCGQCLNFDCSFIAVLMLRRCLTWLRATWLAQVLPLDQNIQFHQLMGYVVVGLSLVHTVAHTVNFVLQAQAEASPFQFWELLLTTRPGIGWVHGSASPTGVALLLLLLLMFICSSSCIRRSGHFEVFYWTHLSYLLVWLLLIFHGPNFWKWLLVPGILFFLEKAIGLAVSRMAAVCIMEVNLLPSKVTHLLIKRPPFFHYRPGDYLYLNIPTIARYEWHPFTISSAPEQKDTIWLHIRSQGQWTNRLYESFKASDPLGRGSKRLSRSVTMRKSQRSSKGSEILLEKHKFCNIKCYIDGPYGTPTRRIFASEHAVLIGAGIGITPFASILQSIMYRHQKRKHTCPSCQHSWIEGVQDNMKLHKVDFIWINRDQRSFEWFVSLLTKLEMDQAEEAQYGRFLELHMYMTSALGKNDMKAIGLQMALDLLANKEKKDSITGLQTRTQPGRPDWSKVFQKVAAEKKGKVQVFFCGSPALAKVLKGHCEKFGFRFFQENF
# Sequence of Streptavidin (Streptomyces avidinii) (P22629 whole entry, looked up): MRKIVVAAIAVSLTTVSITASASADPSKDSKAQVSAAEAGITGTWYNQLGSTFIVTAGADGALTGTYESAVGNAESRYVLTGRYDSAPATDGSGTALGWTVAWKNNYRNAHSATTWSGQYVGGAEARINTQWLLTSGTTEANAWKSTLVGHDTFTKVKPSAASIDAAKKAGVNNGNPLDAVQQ
# Sequence of NADPH oxidase 4 (Homo sapiens) (Q9NPH5 whole entry, looked up): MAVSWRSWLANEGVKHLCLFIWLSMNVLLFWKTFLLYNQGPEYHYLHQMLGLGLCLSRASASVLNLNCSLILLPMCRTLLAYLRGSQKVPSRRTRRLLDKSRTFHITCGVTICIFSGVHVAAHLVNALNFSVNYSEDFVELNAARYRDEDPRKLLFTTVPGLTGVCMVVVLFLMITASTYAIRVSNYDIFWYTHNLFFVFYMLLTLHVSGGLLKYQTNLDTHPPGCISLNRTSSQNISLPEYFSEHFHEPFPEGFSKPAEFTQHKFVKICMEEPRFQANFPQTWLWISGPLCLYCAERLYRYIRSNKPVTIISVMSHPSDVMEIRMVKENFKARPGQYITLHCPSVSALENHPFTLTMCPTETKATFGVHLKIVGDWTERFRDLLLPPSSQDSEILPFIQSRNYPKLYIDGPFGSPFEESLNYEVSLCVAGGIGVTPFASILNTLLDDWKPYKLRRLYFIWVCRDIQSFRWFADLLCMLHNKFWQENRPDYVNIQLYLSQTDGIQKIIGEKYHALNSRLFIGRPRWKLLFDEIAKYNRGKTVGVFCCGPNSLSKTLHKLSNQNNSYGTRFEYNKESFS
# Sequence of Torsin-1A (Homo sapiens) (O14656 whole entry, looked up): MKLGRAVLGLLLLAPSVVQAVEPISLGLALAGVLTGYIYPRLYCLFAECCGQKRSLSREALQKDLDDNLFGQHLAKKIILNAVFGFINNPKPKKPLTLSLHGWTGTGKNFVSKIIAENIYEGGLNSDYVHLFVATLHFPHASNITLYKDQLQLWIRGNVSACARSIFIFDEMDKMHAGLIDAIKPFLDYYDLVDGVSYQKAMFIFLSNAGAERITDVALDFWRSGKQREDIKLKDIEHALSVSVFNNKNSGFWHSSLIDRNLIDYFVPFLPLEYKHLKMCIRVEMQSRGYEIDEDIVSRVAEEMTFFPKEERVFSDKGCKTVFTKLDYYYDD
# Sequence of NADPH oxidase 2 (Homo sapiens) (P04839 whole entry, looked up): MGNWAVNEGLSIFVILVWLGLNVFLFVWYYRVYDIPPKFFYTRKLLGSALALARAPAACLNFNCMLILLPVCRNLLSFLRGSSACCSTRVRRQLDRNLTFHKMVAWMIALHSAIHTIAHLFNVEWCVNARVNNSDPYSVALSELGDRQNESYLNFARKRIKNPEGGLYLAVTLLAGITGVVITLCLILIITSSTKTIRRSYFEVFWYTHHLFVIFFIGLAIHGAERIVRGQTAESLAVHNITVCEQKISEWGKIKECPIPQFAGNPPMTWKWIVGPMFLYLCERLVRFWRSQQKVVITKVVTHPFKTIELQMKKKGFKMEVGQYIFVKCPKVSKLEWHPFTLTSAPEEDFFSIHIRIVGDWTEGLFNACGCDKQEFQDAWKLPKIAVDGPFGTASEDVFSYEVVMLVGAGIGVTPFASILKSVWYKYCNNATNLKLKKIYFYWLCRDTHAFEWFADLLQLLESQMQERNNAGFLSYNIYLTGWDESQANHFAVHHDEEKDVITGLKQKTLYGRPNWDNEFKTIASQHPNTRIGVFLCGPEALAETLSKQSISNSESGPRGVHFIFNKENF
compound,measurement,setting,value
CC#CC(=O)Oc1ccc(Br)cc1C=CC(=O)OCC,composite z-score,[1],-0.0465
same,z-score,[2],-2.98 (inactive)
same,z-score,[3],0.0278 (inactive)
same,z-score,[4],1.81 (inactive)
same,z-score,[5],32.2 (active)
same,composite z-score,[6],0.119
same,composite z-score,[7],0.248
same,composite z-score,Torsin-1A (Homo sapiens) [8],-0.0177
same,composite z-score,Torsin-1A (Homo sapiens) [9],-0.329
same,composite z-score,[10],0.247
same,z-score,[11],-1.17 (inactive)
same,composite z-score,[12],0.0386
same,z-score,[13],25.5 (active)
same,z-score,[14],7.06 (inactive)
same,z-score,[15],-0.189 (inactive)
same,z-score,[16],1.37 (inactive)
same,z-score,[17],-0.27
same,z-score,[18],-1.86 (inactive)
same,z-score,[19],-2.68 (inactive)
same,z-score,[20],0.227
CN(C)CCCC[C@@H]1NC(=O)[C@H]2C[C@@H](C(=O)NCCCCCN)[C@@H](c3cccc(OCCO)c3)N2C1=O,composite z-score,[1],0.456
same,z-score,[2],-1.01 (inactive)
same,z-score,[3],0.767 (inactive)
same,z-score,[4],0.155 (inactive)
same,z-score,[5],0.421 (inactive)
same,composite z-score,[6],1.13
same,composite z-score,[7],0.495
same,composite z-score,Torsin-1A (Homo sapiens) [8],1.99
same,composite z-score,Torsin-1A (Homo sapiens) [9],2.15
same,composite z-score,[10],1.28
same,z-score,[11],0.675 (inactive)
same,composite z-score,[12],1.28
same,z-score,[13],1.9 (inactive)
same,z-score,[14],0.112 (inactive)
same,z-score,[15],-1.16 (inactive)
same,z-score,[16],0.129 (inactive)
same,z-score,[17],0.204
same,z-score,[18],0.653 (inactive)
same,z-score,[19],0.222 (inactive)
same,z-score,[20],1.52
COCCCNC(=O)[C@@]1(CCS(=O)(=O)c2ccccc2)N=C(c2ccc(OCCCO)cc2)O[C@H]1c1ccccc1N=[N+]=[N-],composite z-score,[1],1.04
same,z-score,[2],-5.54 (inactive)
same,z-score,[3],-0.372 (inactive)
same,z-score,[4],0.0451 (inactive)
same,z-score,[5],-1.15 (inactive)
same,composite z-score,[6],0.985
same,composite z-score,[7],0.467
same,composite z-score,Torsin-1A (Homo sapiens) [8],0.765
same,composite z-score,Torsin-1A (Homo sapiens) [9],1.49
same,composite z-score,[10],1.72
same,z-score,[11],1.12 (inactive)
same,composite z-score,[12],0.517
same,z-score,[13],29.4 (active)
same,z-score,[14],21 (active)
same,z-score,[15],1.28 (inactive)
same,z-score,[16],0.425 (inactive)
same,z-score,[17],1.62
same,z-score,[18],-5.07 (inactive)
same,z-score,[19],-2.78 (inactive)
same,z-score,[20],-2.11
CCOC(=O)C1=CC[C@H]2C(=O)N(c3ccccc3)C(=O)[C@@H]12,composite z-score,[1],0.125
same,z-score,[2],-0.321 (inactive)
same,z-score,[3],0.96 (inactive)
same,z-score,[4],0.836 (inactive)
same,z-score,[5],-0.0473 (inactive)
same,composite z-score,[6],0.9
same,composite z-score,[7],0.19
same,composite z-score,Torsin-1A (Homo sapiens) [8],0.079
same,composite z-score,Torsin-1A (Homo sapiens) [9],1.08
same,composite z-score,[10],0.814
same,z-score,[11],-1.58 (inactive)
same,composite z-score,[12],0.0027
same,z-score,[13],0.399 (inactive)
same,z-score,[14],0.772 (inactive)
same,z-score,[15],0.692 (inactive)
same,z-score,[16],0.339 (inactive)
same,z-score,[17],-0.743
same,z-score,[18],-0.234 (inactive)
same,z-score,[19],-2.03 (inactive)
same,z-score,[20],-2.36
